Results on 40 compounds are retold here after PubChem BioAssay (Tox21).

Molecules are shown by their SMILES. Several values for one entry are separate records, joined by “and”; a condition that tells them apart may be missing. Identical values can stand only once. Records with an inconclusive call do not appear. Values without a mark were called inactive. Activity calls are given as the source filed them. The call rests on the fitted dose curve; in most records, active means well fitted cell-killing curve with a large enough effect in the repeat runs; inconclusive means weak or mixed curves, or effect the other way; inactive means flat fitted curve, though single readings scatter.
On the % scale 0 is the no-effect control and ±100 the full control effect; potency means the concentration at half of the fitted maximal effect.

This experiment in a line: qHTS RealTime-Glo MT Cell Viability Assay in HEK293 cells - 16 hour (AID 1224872). Further: nearly all actives have a fitted effect of over 50% in size. On activity change, negative = cytotoxicity: top concentration of the series differs between compounds. As to conditions: RealTime-Glo luminescence; series mostly up to 76.8 µM; activity change, negative = cytotoxicity: at the top concentration. The source says: National Center for Advancing Translational Sciences [NCATS]
NIH Chemical Genomics Center [NCGC]
U.S. Environmental Protection Agency [EPA]
National Institutes of Environmental Health Sciences [NIEHS]
National Toxicology Program [NTP]
U.S. Food and Drug Administration [FDA]
Measure of cell viability is critical in the cell-base assay. Analysis of cell viability is necessary for the characterization of cell responses to cytotoxic drugs and environmental stress. A RealTime-Glo MT Cell Viability Assay to monitor cell viability in real time of continues cell culture during 40 hours of compound treatment was used to screen Tox21 10K library compounds in Hek293 cells. The RealTime-Glo MT Cell Viability Assay is a nonlytic, homogeneous, bioluminescent method to measure cell viability in real time using a simple, plate-based method. The assay involves adding NanoLuc luciferase and a cell-permeant prosubstrate to cells in culture. Viable cells reduce the proprietary prosubstrate to generate a substrate for NanoLuc luciferase. This substrate diffuses from cells into the surrounding culture medium, where it is rapidly used by the NanoLuc Enzyme to produce a luminescent signal. The signal correlates with the number of viable cells, making the assay well suited for cytotoxicity studies.
Tox21 Assay Protocol Summary:
The mixture of Hek293 cell suspension and reagents were dispensed at 600cells/6 ul/well in 1536-well tissue culture treated black solid bottom plates using a Multidrop dispenser. After the assay plates were incubated at a 37 C/5% CO2 incubator for 5 hours, 23 nL of compounds dissolved in DMSO, positive and negative controls was transferred to the assay plate by a pintool work station. The plates were incubated at 37 C for 40 hours. The luminescence intensity were measured at 0h, 8h, 16h, 24h, 32h and 40h time points using ViewLux plate reader during compound treatment.
In general terms: Quantitative high-throughput screening tests each substance at several concentrations.
`CCCN(CCC)CCc1cccc2c1CC(=O)N2`: the “activity change, negative = cytotoxicity” value is 10.2% [at 35.3 µM]. On the same count and under the same terms, the value for `CN1C(=O)N(C)C(O)C1O` (stereo not given) was -2.42%; that for `C/C=C(\C)C#N` was -3.46%; that for `Oc1ccc(C2CNCCc3c2cc(O)c(O)c3Cl)cc1` (stereo not given) was -8.49% [at 35.3 µM].

In the case of `NCCCNCCSP(=O)(O)O`, the activity change, negative = cytotoxicity is 0.443% [at 6.97 µM]. With `CCCCCSCCCCC`, the “activity change, negative = cytotoxicity” value was 1.12%.

Take `CC(C)CNCC(C)C`: the “activity change, negative = cytotoxicity” value was 4.56%. Consider `CCCCOCCOCCOCCCC`, for which the “activity change, negative = cytotoxicity” value was 6.53%. Take `O=c1cc(-c2ccccc2)oc2ccccc12`: the Potency is 19.5 µM (active) and 6.88 µM (active). `CCC=O`: the “activity change, negative = cytotoxicity” value is 8.16%.

Take `Nc1c[n+](N2CCOCC2)no1`: the “activity change, negative = cytotoxicity” value was 1.48% [at 35.3 µM]. Same read-out and setting: as for `FC1(F)C(F)(F)C(F)(F)C2(F)C(F)(F)C(F)(F)C(F)(F)C(F)(F)C2(F)C1(F)F` (stereo not given), the figure is 4.78% [at 35.3 µM]; as for `Cc1cnc(NS(=O)(=O)c2ccc(N)cc2)nc1`, 5.94% [at 35.3 µM]; as for `COC(=O)C1=C(C)NC(C)=C(C(=O)OC)C1c1ccccc1[N+](=O)[O-]`, -0.909% [at 35.3 µM].

`CC1(C)C(O)C(C)(C)C1O` (stereo not given): the “activity change, negative = cytotoxicity” value was 3.49%. On to `N[C@H]1CN(c2c(F)cc3c(=O)c(C(=O)O)cn(C4C[C@H]4F)c3c2Cl)CC12CC2` (stereo not given in full), for which the “activity change, negative = cytotoxicity” value is -1.81% [at 35.3 µM]. `O=C1CCCCCCCCCCCN1`: the Potency result was “inactive”.

Take `CC(=O)Nc1c(I)cc(I)c(C(=O)O)c1I`: the “activity change, negative = cytotoxicity” value was 6.84% [at 35.3 µM].

For the compound `Cc1c(O)cccc1O`, the “activity change, negative = cytotoxicity” value is 5.84%. On to `CCc1ccc(O)c(OC)c1`, for which the “activity change, negative = cytotoxicity” value is 15.3%. With `C=C[Si](OC(=C)C)(OC(=C)C)OC(=C)C`, the “activity change, negative = cytotoxicity” value was 24.4%. Consider `O=S(O)CO`, for which the “activity change, negative = cytotoxicity” value was 17.4%.

Consider `OC1CCCCC1c1ccccc1` (stereo not given), for which the “activity change, negative = cytotoxicity” value was 7.69%. The same measure, in the same setting: as for `CCO/C([O-])=N/c1c[n+](N2CCOCC2)no1`, the figure is 7.05% [at 35.3 µM]; as for `O=C(c1ccccc1)C1CCCCC1`, -11%. With `NC(=O)c1ccc([N+](=O)[O-])cc1`, the “activity change, negative = cytotoxicity” value was 6.83%. Consider `NC(CSCC(=O)O)C(=O)O` (stereo not given), for which the “activity change, negative = cytotoxicity” value was 10.7% [at 35.3 µM]. With `COc1ccc2c(c1)CCCC2=O`, the “activity change, negative = cytotoxicity” value is 2.23% [at 35.3 µM].

As for `CN1CCCC1`, the “activity change, negative = cytotoxicity” value is 16.7%. With `OCCOc1ccc(OCCO)cc1`, the “activity change, negative = cytotoxicity” value was 18.4%.

On to `Cc1cccc(C)c1NC(=O)C(C)N` (stereo not given), for which the “activity change, negative = cytotoxicity” value was 9.24% [at 35.3 µM]. For `CC(C)(C)c1nnc(NS(=O)(=O)c2ccccc2)s1`, the “activity change, negative = cytotoxicity” value was 7.62% [at 35.3 µM]. Turning to `CC(=O)CC(C)C`, the “activity change, negative = cytotoxicity” value was 15.8%.

For `c1ccc(CC2=NCCN2)cc1`, the “activity change, negative = cytotoxicity” value was -10.7% [at 35.3 µM].

Regarding `O=C(O)Cc1ccc(CCNS(=O)(=O)c2ccc(Cl)cc2)cc1`, the “activity change, negative = cytotoxicity” value was 3.03% [at 35.3 µM]. The same measure, in the same setting: as for `CCO[Si](CCC1CCC2OC2C1)(OCC)OCC` (stereo not given), the figure is 8.22%. On the same count and under the same terms, as for `CS(=O)(=O)O`, the figure is 6.9%; as for `Cc1cc(O)cc2c1O[C@](C)(CCC[C@H](C)CCC[C@H](C)CCCC(C)C)CC2`, 6.1% [at 35.3 µM]. For `CCCCCOC(=O)CCCCC`, the “activity change, negative = cytotoxicity” value was 4.14%. Regarding `CC(C)(C)c1ccc(O)c(O)c1`, the Potency was 25.4 µM (active) and 13.8 µM (active).
